{"source": "PubChem BioAssay (NCI)", "note": "Values joined by “and” are separate entries in the source; they are usually repeats but may differ in a detail not shown here. Identical values can stand only once. Compounds without any hit were thinned out: in the full panel of roughly 83,000, 20% have a hit.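 96-well plates, one dose, 48 hours. Percent growth reported; active if below 10.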 A number with no mark means an inactive call. Active and inactive are the calls of the source."}
{"tested_on": "MDA-MB-468 breast", "assay": "NCI-60 one-dose screen, 48 h (100 = growth as untreated, 0 = no growth, -100 = all killed)", "conditions": "10 µM unless noted"}
{"compound": "CCn1c(Sc2nnc(NC(=O)CCN3CCCC3)s2)nc2c1c(=O)n(C)c(=O)n2C", "growth": "101%"}
{"compound": "COc1ccc(C2CC(c3ccc(N(C)C)cc3)=NN2c2ccc(S(N)(=O)=O)cc2)cc1", "note": "(stereo unspecified)", "growth": "57.6%"}
{"compound": "Cc1nn(-c2ccccc2)c2c1oc(=O)c1cc(Cl)ccc12", "growth": "98.7%"}
{"compound": "[2H]C([2H])([2H])Oc1ccc(/C=C/C(=O)/C=C(/C=C/c2ccc(OC([2H])([2H])[2H])c(OC([2H])([2H])[2H])c2OC([2H])([2H])[2H])OB(F)F)c(OC([2H])([2H])[2H])c1OC([2H])([2H])[2H]", "growth": "65%"}
{"compound": "O=C(Nc1cccc(-n2cc(-c3ccncc3)c(-c3cc(O)cc(Cl)c3)n2)c1)Nc1ccc(Cl)c(C(F)(F)F)c1", "growth": "5.22% (active)"}
{"compound": "CN(C)C(=N)N=C(N)N", "growth": "80.6% and 128%"}
{"compound": "c1cc2[nH]ncc2cc1-c1nc2ccc3[nH]ncc3c2c2c1CCCC2", "growth": "-3.32% (active)"}
{"compound": "CCOC(=O)c1c(C)nc2ccccc2c1/C=C/c1cccs1", "growth": "-2.39% (active)"}
{"compound": "CCCCN(CCCC)CCCn1c(-c2ccccc2)ccc1-c1ccccc1", "growth": "43%"}
{"compound": "O=Nc1ccc(O)c2ccccc12", "growth": "11.7%"}
{"compound": "Cc1ccc(-c2nc(C#N)c(S(=O)(=O)N(C)CCO)o2)cc1", "growth": "46.1%"}
{"compound": "CCn1c(SCc2ccc(C)cc2)nnc1-c1nn(-c2ccc(Cl)cc2Cl)c(-c2ccc(Cl)cc2)c1C", "growth": "6.59% (active)"}
{"compound": "Oc1c(CCl)cc(Cl)cc1Cc1cc(Cl)cc(Cc2cc(Cl)cc(CCl)c2O)c1O", "growth": "18.8%"}
{"compound": "COc1ccc(C/C(C)=C(\\c2ccc(OCCN3CCCCCC3)cc2)c2ccc(OC(=O)C3CCCCC3)cc2)cc1", "growth": "45%"}
{"compound": "c1ccc(-c2ccc(-c3ccccc3)[nH]2)cc1", "growth": "70.1%"}
{"compound": "Cc1c(-c2ccccc2)[nH]c2ccccc12", "growth": "88.1%"}
{"compound": "COCCOc1ccc(-c2nc3ccc(-c4nc5ccc(N6CCN(C)CC6)cc5[nH]4)cc3[nH]2)cc1", "growth": "-22.5% (active)"}
{"compound": "C/C(CC(=O)NNc1ccc([N+](=O)[O-])cc1)=N\\Nc1ccc([N+](=O)[O-])cc1", "growth": "97.7%"}
{"compound": "COc1cc(OC)c2c(=O)c(O)c(-c3ccccc3)oc2c1", "growth": "75.5%"}
{"compound": "CC(C)OP(=O)(OC(C)C)c1ncc(-c2ccc(C(F)(F)F)cc2)c(NC2CCCCCC2)n1", "growth": "12.8% [33.3 µM]"}
{"compound": "Cc1cc(C)c(CCc2cc(C)c(C)cc2C)cc1C", "growth": "109%"}
{"compound": "CN1CCN(c2ccc(/C=N/Nc3nc4ccccc4c(=O)n3-c3ccccc3)cc2)CC1", "growth": "90.8%"}
{"compound": "CCS/C(Nc1ccccc1)=C(\\C#N)C(=O)N/N=C/c1ccc(Cl)cc1Cl", "growth": "19.6%"}
{"compound": "Oc1ccc(/C=C/c2ccccc2)cc1", "growth": "81.3%"}
{"compound": "O=C(O)CN1C(=O)CCC1=O", "growth": "108%"}
{"compound": "COc1ccc(Cc2cnc(N)nc2N)cc1OC", "growth": "104%"}
